The full data set covers some 7,900 targets. This sample favours those with a hit. About 0.6% of all pairs of compound and target were hits.
Key:
Assay in all cases: log2 fold change, soluble protein after heating vs DMSO (PISA); higher = thermal stabilisation; K562 cells, 10 uM, 30 min; active = over 0.2 and 3.5 SD of the protein, either way, in both replicates (recomputed)
IRAK-1-4 Inhibitor I = compound: C1COCCN1CCN2C3=CC=CC=C3N=C2NC(=O)C4=CC(=CC=C4)[N+](=O)[O-] [IRAK-1-4 Inhibitor I]
Procedure, shortened: (§1)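 Thermal stability values are relative to control samples and come from duplicates. They are expressed as log2 fold changes. For measurement, K562 cells (2×10^6 cells/mL) received 10 μM compound for 30 min, and aliquots were heated for 3 min over 48°C-58°C, pooled, and extracted at 4°C in PBS with 0.5% NP-40. Soluble protein, the supernatant after 21,000xg for 90 min, was quantified by TMTpro 16plex LC-MS/MS with equalised channel sums.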

ibrutinib = compound: C=CC(=O)N1CCC[C@@H](n2nc(-c3ccc(Oc4ccccc4)cc3)c3c(N)ncnc32)C1 [ibrutinib]
Procedure, shortened: as §1

[1] = compound: CC(=O)c1cnc2ccc(-c3cc(Cl)c(O)c(Cl)c3)nc2c1N[C@H]1CC[C@H](CN(C)C)CC1
Procedure, shortened: as §1

ralimetinib = compound: CC(C)(C)Cn1c(N)nc2ccc(-c3[nH]c(C(C)(C)C)nc3-c3ccc(F)cc3)nc21 [ralimetinib]
Procedure, shortened: as §1

[2] = compound: CC(C)(O)CC(=O)NCCn1ccc2ncnc(Nc3ccc(Oc4cccc(C(F)(F)F)c4)c(Cl)c3)c21
Procedure, shortened: as §1

[3] = compound: CC(C)C1=C2N=C(C=C(N2N=C1)NCC3=CC=CC=C3)NCCCCCCN
Procedure, shortened: as §1

[4] = compound: CC(C)C[C@@H](C=O)NC(=O)[C@H](CC(C)C)NC(=O)[C@H](CC(C)C)NC(=O)OCc1ccccc1
Procedure, shortened: as §1

pinometostat = compound: CC(C)N(C[C@H]1O[C@@H](n2cnc3c(N)ncnc32)[C@H](O)[C@@H]1O)[C@H]1C[C@@H](CCc2nc3cc(C(C)(C)C)ccc3[nH]2)C1 [pinometostat]
Procedure, shortened: as §1

[5] = compound: CC1=C(C(CC(=O)N1)C2=CC=C(C=C2)C(F)(F)F)C(=O)NC3=C(C=C4C(=C3)C=NN4)F
Procedure, shortened: as §1

[6] = compound: CC1=C(C2=C(C=C1)C(=O)C3=CC=CC=C3N2CCCN)C
Procedure, shortened: as §1

[7] = compound: CC1=C(C=C(C=C1)NC(=O)C2=CC(=CC=C2)C(C)(C)C#N)NC3=CC4=C(C=C3)N=CN(C4=O)C
Procedure, shortened: as §1

[8] = compound: CC1=C(C=C(C=C1)NC(=O)C2=CC(=CC=C2)N(C)C)NC(=O)C3=CC=C(C=C3)O
Procedure, shortened: as §1

[9] = compound: CC1=CC=C(C=C1)SC2=C3C=C(SC3=CN=C2)C(=O)N
Procedure, shortened: as §1

[10] = compound: CC1=NC(=CC=C1)C2=C(N=C(N2)C(C)(C)C)C3=CC4=NC=CN=C4C=C3
Procedure, shortened: as §1

Nexturastat A = compound: CCCCN(Cc1ccc(C(=O)NO)cc1)C(=O)Nc1ccccc1 [Nexturastat A]
Procedure, shortened: as §1

vemurafenib = compound: CCCS(=O)(=O)Nc1ccc(F)c(C(=O)c2c[nH]c3ncc(-c4ccc(Cl)cc4)cc23)c1F [vemurafenib]
Procedure, shortened: as §1

[11] = compound: CCCS(=O)(=O)Nc1ccc(F)c(C(=O)c2c[nH]c3ncc(Cl)cc23)c1F
Procedure, shortened: as §1

[12] = compound: CCCc1cc(C)[nH]c(=O)c1CNC(=O)c1cc(-c2ccnc(N3CCN(C)CC3)c2)cc2c1cnn2C(C)C
Procedure, shortened: as §1

givinostat = compound: CCN(CC)Cc1ccc2cc(COC(=O)Nc3ccc(C(=O)NO)cc3)ccc2c1 [givinostat]
Procedure, shortened: as §1

barasertib = compound: CCN(CCCOc1ccc2c(Nc3cc(CC(=O)Nc4cccc(F)c4)[nH]n3)ncnc2c1)CCOP(=O)(O)O [barasertib]
Procedure, shortened: as §1

Measured: log2 fold change

ERCC6 (UniProt Q03468)
inactive: IRAK-1-4 Inhibitor I 0.05 | ibrutinib -0.079 | [1] 0.11 | ralimetinib 0.05 | [2] -0.094 | [3] -0.015 | [4] 0.018 | pinometostat -0.078 | [5] 0.157 | [6] -0.041 | [7] -0.127 | [8] -0.038 | [9] 0.005 | [10] -0.038 | Nexturastat A -0.126 | vemurafenib 0.064 | [11] 0.074 | [12] -0.017 | givinostat 0.071 | barasertib 0.065

FAM241A (UniProt Q8N8J7)
UniProt Q8N8J7, sequence (Q8N8J7 whole entry, looked up): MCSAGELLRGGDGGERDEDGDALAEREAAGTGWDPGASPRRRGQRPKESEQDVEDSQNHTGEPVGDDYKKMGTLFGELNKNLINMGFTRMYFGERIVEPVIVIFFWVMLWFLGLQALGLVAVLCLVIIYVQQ
active: [7] 0.536
inactive: IRAK-1-4 Inhibitor I 0.011 | ibrutinib -0.094 | [1] 0.063 | ralimetinib -0.019 | [3] -0.008 | [4] 0.004 | pinometostat -0.029 | [5] 0.059 | [6] -0.008 | [8] -0.012 | [9] -0.031 | [10] -0.028 | vemurafenib -0.083 | [11] 0.015 | [12] -0.009 | givinostat -0.037 | barasertib 0.06

DNAH10 (UniProt Q8IVF4)
inactive: IRAK-1-4 Inhibitor I 0.004 | ibrutinib 0.018 | [2] -0.127 | [3] 0.162 | pinometostat -0.106 | [5] -0.154 | [6] -0.022 | [7] -0.034 | [10] -0.114 | Nexturastat A 0.434 | vemurafenib -0.067 | [12] -0.269 | givinostat 0.307 | barasertib 0.014

EEF1D isoform 3 (UniProt P29692)
UniProt P29692, sequence (P29692 whole entry, looked up): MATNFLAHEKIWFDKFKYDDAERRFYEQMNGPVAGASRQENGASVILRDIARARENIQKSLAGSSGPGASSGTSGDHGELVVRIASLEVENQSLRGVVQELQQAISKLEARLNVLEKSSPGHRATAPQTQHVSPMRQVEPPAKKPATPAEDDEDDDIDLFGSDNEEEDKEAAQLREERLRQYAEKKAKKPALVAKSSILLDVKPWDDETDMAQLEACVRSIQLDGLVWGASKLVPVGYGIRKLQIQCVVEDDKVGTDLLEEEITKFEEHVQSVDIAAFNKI
inactive: [3] -0.27 | [6] 0.605 | [12] -0.674 | givinostat -0.236

ELOVL7 (UniProt A1L3X0)
active: [3] -0.617
inactive: [1] 0.059 | [2] -0.177 | [6] 0.062 | Nexturastat A 0.016 | givinostat 0.034

EPHX2 (UniProt E5RI53)
inactive: ibrutinib 0.085 | [2] 0.071 | Nexturastat A 0.029 | barasertib 0.094

CWF19L2 (UniProt Q2TBE0)
UniProt Q2TBE0, sequence (Q2TBE0 whole entry, looked up): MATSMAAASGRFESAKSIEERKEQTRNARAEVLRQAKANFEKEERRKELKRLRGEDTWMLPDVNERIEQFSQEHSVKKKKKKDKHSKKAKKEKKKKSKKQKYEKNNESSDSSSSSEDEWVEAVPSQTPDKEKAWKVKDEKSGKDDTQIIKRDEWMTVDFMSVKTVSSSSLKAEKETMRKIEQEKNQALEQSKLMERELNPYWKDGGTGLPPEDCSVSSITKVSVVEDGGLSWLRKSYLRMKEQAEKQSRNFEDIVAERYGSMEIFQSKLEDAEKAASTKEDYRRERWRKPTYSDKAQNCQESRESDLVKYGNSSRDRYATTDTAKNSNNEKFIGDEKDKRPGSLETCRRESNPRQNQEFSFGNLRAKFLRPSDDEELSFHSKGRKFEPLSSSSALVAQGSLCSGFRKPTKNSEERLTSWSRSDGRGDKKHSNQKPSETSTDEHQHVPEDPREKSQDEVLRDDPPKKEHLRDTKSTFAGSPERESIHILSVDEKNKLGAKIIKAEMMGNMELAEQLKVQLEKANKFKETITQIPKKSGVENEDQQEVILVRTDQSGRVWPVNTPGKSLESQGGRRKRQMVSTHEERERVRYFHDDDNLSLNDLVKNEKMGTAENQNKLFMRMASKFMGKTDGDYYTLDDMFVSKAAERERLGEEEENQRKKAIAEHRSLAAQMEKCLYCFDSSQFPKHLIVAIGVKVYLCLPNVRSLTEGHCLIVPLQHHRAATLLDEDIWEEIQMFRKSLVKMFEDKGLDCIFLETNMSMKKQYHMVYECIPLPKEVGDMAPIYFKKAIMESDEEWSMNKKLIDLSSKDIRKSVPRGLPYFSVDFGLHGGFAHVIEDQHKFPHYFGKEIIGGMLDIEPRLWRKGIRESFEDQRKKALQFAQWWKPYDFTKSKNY
inactive: IRAK-1-4 Inhibitor I 0.029 | [1] -0.075 | ralimetinib 0.014 | [3] 0.184 | [4] 0.02 | pinometostat 0.098 | [6] 0.106 | [7] -0.048 | [8] 0.046 | [9] 0.166 | [10] -0.038 | [11] -0.057 | givinostat 0.035

EHBP1 (UniProt Q8NDI1)
UniProt Q8NDI1, sequence (Q8NDI1 whole entry, looked up): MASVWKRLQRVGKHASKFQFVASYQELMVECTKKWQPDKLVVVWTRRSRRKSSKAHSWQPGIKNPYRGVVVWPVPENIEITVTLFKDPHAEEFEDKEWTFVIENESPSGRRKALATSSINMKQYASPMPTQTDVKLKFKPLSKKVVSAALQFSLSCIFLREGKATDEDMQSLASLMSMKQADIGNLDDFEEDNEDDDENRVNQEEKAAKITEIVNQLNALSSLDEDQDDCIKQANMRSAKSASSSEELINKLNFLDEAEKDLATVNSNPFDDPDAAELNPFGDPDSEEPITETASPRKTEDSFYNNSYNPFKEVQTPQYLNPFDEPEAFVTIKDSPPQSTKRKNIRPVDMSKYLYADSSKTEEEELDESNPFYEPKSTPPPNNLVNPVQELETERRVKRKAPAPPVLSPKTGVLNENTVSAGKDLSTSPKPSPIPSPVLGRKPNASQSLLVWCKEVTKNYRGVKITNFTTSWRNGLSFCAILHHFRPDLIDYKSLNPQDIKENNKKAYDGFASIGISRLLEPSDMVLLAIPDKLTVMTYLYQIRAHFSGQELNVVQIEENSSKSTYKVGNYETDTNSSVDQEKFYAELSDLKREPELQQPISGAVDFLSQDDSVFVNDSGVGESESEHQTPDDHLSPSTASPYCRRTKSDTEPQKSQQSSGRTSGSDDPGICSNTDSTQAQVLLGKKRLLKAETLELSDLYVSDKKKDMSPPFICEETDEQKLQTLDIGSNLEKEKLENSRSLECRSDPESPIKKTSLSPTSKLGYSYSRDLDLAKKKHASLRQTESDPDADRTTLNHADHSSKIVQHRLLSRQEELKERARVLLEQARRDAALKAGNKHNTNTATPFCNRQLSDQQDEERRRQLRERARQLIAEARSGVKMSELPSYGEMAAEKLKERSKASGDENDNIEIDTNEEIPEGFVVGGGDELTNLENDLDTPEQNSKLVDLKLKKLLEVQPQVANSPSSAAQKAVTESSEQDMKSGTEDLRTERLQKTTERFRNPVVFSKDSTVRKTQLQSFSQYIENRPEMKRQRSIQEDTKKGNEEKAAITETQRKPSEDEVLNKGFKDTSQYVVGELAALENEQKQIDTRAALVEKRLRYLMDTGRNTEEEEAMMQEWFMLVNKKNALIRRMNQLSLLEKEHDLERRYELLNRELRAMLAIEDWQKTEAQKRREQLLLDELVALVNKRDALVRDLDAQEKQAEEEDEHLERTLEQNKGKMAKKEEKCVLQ
inactive: [1] 0.018 | [6] -0.003 | [12] -0.028

EID1 (UniProt Q9Y6B2)
UniProt Q9Y6B2, sequence (Q9Y6B2 whole entry, looked up): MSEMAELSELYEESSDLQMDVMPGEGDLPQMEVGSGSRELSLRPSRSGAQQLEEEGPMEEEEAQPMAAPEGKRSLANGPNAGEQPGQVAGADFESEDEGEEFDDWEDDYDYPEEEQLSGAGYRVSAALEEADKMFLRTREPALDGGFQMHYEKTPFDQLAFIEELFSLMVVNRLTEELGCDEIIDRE
inactive: [2] 0.002 | [3] 0.05 | [5] 0.05 | [6] -0.281 | [7] -0.047 | [9] 0.019 | Nexturastat A 0.18 | [11] -0.107 | [12] 0.135 | givinostat -0.134

DERPC (UniProt P0CG12)
UniProt P0CG12, sequence (P0CG12 whole entry, looked up): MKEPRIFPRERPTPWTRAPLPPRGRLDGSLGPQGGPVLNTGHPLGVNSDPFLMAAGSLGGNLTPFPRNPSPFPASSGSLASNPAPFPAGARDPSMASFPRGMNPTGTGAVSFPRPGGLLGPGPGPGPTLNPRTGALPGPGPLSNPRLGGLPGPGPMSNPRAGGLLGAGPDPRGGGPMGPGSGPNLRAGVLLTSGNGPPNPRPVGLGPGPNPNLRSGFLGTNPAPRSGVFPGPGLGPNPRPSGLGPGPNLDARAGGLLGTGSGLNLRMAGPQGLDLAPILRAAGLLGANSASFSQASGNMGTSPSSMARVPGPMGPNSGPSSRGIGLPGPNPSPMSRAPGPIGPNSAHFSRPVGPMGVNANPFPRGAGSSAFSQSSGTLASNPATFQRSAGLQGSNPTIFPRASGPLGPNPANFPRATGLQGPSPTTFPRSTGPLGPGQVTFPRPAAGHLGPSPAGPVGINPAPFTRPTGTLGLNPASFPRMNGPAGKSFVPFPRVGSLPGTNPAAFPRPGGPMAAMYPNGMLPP
inactive: IRAK-1-4 Inhibitor I -0.077 | ibrutinib 0.004 | ralimetinib 0.017 | [3] -0.003 | [4] -0.029 | pinometostat 0.161 | [5] 0.066 | [8] -0.052 | [10] 0.005 | vemurafenib 0.07 | [12] -0.029 | barasertib 0.012
active: givinostat 0.454

DCAF4 (UniProt Q8WV16)
UniProt Q8WV16, sequence (Q8WV16 whole entry, looked up): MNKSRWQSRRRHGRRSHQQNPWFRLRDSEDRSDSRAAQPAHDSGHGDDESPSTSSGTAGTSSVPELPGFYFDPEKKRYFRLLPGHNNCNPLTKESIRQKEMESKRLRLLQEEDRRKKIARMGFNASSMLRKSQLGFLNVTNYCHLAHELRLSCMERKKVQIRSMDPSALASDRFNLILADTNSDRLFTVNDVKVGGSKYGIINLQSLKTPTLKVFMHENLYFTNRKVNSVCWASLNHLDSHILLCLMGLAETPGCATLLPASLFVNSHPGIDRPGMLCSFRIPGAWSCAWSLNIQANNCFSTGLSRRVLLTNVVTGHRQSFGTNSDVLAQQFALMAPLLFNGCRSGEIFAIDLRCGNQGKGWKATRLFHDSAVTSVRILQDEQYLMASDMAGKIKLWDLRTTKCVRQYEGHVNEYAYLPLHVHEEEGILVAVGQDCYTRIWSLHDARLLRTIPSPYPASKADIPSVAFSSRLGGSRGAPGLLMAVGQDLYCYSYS
inactive: ralimetinib -0.026 | [2] -0.019 | [4] -0.042 | [5] 0.043 | [7] 0.03 | [8] 0.072 | Nexturastat A -0.132 | [12] -0.061

EEF2K (UniProt O00418)
inactive: ralimetinib 0.126 | [2] -0.047 | [3] -0.245 | [4] 0.169 | [8] 0.006 | [9] 0.043 | Nexturastat A 0.201 | vemurafenib 0.089 | [11] 0.157 | [12] 0.15 | givinostat -0.041

DHPS (UniProt M0R1T2)
inactive: ibrutinib 0.124 | [7] 0.118 | barasertib 0.11

FADS1 (UniProt F5GYH4)
inactive: IRAK-1-4 Inhibitor I 0.02 | ibrutinib -0.093 | pinometostat 0.075 | [6] -0.097 | [10] -0.254 | vemurafenib -0.052 | barasertib 0.024

ENTR1 (UniProt Q96C92)
UniProt Q96C92, sequence (Q96C92 whole entry, looked up): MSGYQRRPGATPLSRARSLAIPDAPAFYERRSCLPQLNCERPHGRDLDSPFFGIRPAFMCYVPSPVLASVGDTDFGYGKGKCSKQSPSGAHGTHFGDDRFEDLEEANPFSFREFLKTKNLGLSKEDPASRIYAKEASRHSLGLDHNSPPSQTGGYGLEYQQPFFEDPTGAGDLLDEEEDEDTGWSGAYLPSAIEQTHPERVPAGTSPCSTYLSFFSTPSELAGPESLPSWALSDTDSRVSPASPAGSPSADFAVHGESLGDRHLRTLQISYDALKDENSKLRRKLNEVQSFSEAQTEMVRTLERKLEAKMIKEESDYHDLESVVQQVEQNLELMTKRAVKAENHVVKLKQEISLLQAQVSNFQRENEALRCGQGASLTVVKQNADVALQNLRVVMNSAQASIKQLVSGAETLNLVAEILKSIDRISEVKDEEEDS
inactive: [3] -0.156 | [9] -0.091 | vemurafenib 0.06 | [11] -0.105 | givinostat 0.062

ELAC1 (UniProt Q9H777)
inactive: IRAK-1-4 Inhibitor I 0.028 | [1] 0.027 | [2] 0.027 | [3] 0.116 | pinometostat -0.129 | [5] -0.01 | [7] 0.003 | [9] -0.051 | [10] -0.049 | Nexturastat A 0.011 | vemurafenib -0.017 | [11] 0.007 | givinostat -0.023

FAM135A (UniProt Q9P2D6)
inactive: [2] 0.009 | [3] 0.051 | [5] -0.002 | [7] -0.178 | vemurafenib -0.042 | givinostat 0.131
active: Nexturastat A 0.5

DEGS1 (UniProt O15121)
UniProt O15121, sequence (O15121 whole entry, looked up): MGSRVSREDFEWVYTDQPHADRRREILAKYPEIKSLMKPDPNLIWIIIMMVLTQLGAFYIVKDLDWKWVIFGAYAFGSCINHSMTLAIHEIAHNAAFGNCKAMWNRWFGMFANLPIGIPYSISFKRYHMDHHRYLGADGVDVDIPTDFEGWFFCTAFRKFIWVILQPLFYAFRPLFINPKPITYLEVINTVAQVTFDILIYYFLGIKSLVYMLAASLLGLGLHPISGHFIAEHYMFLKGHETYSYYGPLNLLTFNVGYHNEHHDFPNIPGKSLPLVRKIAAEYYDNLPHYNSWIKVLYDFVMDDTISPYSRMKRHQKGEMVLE
inactive: ibrutinib 0.049 | [1] 0.066 | [2] 0.013 | [3] 0.074 | [5] -0.118 | [6] 0.197 | [7] -0.088 | [9] 0.003 | Nexturastat A -0.062 | vemurafenib -0.185 | [11] 0.033 | [12] -0.053 | givinostat -0.023 | barasertib -0.018

DENND1A isoform 6 (UniProt Q8TEH3)
inactive: IRAK-1-4 Inhibitor I 0.121 | ibrutinib -0.003 | pinometostat -0.356 | [6] 0.113 | [9] 0.025 | [10] -0.009 | vemurafenib -0.119 | [11] 0.114 | barasertib 0.293

DDB1 isoform 2 (UniProt Q16531)
inactive: ibrutinib -0.034 | [2] 0.078 | [7] -0.144 | Nexturastat A -0.061 | barasertib 0.116

DHRS13 (UniProt Q6UX07)
UniProt Q6UX07, sequence (Q6UX07 whole entry, looked up): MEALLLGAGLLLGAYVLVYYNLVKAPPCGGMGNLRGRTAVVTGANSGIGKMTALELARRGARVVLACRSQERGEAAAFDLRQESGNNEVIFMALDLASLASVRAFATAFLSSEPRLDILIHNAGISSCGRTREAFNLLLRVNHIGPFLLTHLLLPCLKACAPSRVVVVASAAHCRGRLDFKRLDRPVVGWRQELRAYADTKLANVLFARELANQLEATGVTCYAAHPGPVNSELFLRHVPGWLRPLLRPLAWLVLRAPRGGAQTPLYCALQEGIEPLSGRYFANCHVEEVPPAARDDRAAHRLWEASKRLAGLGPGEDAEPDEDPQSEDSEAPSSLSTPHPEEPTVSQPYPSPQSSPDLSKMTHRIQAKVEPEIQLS
inactive: IRAK-1-4 Inhibitor I -0.275 | [1] -0.051 | ralimetinib 0.035 | [3] -0.007 | [4] 0.144 | pinometostat 0.224 | [5] -0.168 | [6] -0.085 | [7] -0.106 | [8] 0.027 | [10] -0.055 | vemurafenib -0.062 | [12] 0.084 | givinostat 0.249
